# Assay outcomes as filed in PubChem.
# A selection: hits, their analogues and other compounds. The true share with any hit is near 4.9%.
# PP1 inh: PP1-alpha phosphatase inhibitors, primary screen, counter-screen for PP5 inhibitor project, biochemical, fluorescence, OMFP substrate, single point; purified PP1alpha; inhibition, % at 6.7 µM; hit rate 0.9% among 320,000; AID 2235, 2010;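 active = inhibition above the mean inhibition of all tested compounds plus 3 SD, computed separately for each screening campaign, cut at about 15% in these data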
# Mdm2 MdmX PPI: inhibitors of human Mdm2-MdmX association, primary screen, cell-based, luminescence, split luciferase, SaOS-2, uHTS | SaOS-2 split-luciferase Mdm2/MdmX complementation | Protein Mdm4 (Homo sapiens) + E3 ubiquitin-protein ligase Mdm2 (Homo sapiens), … | hit rate 3% among 330,000 | AID 485346, 2010 | inhibition, % at 8 µM;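 active = inhibition of at least 50% at 8 µM in the primary screen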
# PP5 primary: PP5 phosphatase inhibitors, primary screen, biochemical, fluorescence; hit rate 0.18% among 320,000; Serine/threonine-protein phosphatase 5 (Homo sapiens), P53041; inhibition, % at 6.7 µM; purified PP5c, OMFP substrate fluorescence;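 active = inhibition above the campaign's mean inhibition across all tested compounds plus 3 SD, cut at about 9.5% in these data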;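 note: 0% = DMSO only and 100% = 100 µM cantharidin control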
# Target sequence (P53041 whole entry, looked up): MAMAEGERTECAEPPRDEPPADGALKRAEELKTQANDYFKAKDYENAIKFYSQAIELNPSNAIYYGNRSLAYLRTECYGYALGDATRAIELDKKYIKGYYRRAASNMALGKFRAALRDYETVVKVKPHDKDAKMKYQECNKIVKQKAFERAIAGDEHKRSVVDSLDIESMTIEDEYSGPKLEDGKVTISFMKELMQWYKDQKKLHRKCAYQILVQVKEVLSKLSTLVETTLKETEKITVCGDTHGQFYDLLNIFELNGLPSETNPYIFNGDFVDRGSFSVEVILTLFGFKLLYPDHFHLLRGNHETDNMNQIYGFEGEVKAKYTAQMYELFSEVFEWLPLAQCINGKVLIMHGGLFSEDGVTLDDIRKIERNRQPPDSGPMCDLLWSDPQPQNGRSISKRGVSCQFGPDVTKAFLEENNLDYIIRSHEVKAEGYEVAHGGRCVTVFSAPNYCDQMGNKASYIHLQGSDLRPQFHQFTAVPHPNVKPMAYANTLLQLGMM
# Calb FLC: C. albicans growth inhibition with fluconazole, primary screen, CaCi-2 strain, Alamar Blue fluorescence; hit rate 0.57% among 300,000; C. albicans CaCi-2 (fluconazole-resistant clinical isolate) + fluconazole, 48 h; growth inhibition, % (concentration not given with the values);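 active = growth inhibition above about 58% in most replicates, limit read from the data, passing the limit was not always enough; inconclusive = exactly half the replicates above a set limit; inactive = most replicates below a set limit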;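 note: all wells also contain fluconazole at 8 µg/ml as a sub-toxic cotreatment; 0% = median of DMSO wells and 100% = median of geldanamycin control wells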
# Beta cell apopt: inhibitors of cytokine-induced beta cell apoptosis, primary screen, luminescence; INS-1E cytokine-induced death, ATP luminescence, 48 h; percent of positive-control rescue, neutral wells zero; protection from apoptosis, % (concentration not given with the values); hit rate 0.8% among 300,000;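 active = Every replicate reaches about 75%, or at least half do and their mean reaches it too, limit read from the data; inconclusive = At least half of replicates reach the limit but their mean does not; inactive = Under half of replicates reach the limit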;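 note: 0% = cytokine-treated negative control wells and 100% = positive control rescue; higher means more ATP so stronger rescue from cytokine killing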
# CSC inhib: cancer stem cell viability inhibitors, primary screen, luminescence | cancer stem cell-like cells viability | inhibition, % at 7.5 µM | hit rate 1.1% among 300,000 | AID 2717, 2010; in the data active = inhibition above about 75%; inconclusive = no clear call, values can overlap the other calls; tested in HMLE shEcad cells
# Active calls of the source: *; ? = inconclusive; . = no result shown.
SMILES,PP1 inh,Mdm2 MdmX PPI,PP5 primary,Calb FLC,Beta cell apopt,CSC inhib
Cc1ccccc1CSc1ccc(-c2ccc3c(c2)OCO3)nn1,-1,-138,-2,-34,-4,87*
COC(=O)C1=C(C)N(Cc2ccccc2)C(=NCc2ccco2)N[C@H]1c1cccc(F)c1,.,42,.,.,-3,.
CCN1C(=O)C(CC(=O)Nc2ccc(F)cc2)N(CCCN2CCN(c3ccc(F)cc3)CC2)C1=S (configuration not stated),2,25,2,-2,-3,105*
Nc1nc(=S)c2[nH]cnc2[nH]1,-7,45,1,.,.,91*
Cc1cccc(C)c1OCc1cc(C(=O)N2CCN(c3ccc(F)cc3)CC2)no1,6,-159,5,8,.,.
CC[C@@H]1CCCCc2ccccc2[C@H](C(=O)C[C@H](O)CC(C)=O)OC1=O,.,26,.,.,-11,.
CCCCn1nnc(NC(=O)c2sc3cc(Cl)ccc3c2Cl)n1,0,16,4,.,-6,20
CCOC(=O)C1Nc2ccc(C(=O)O)cc2C2C=CCC12 (configuration not stated),34*,10,-1,3,1,-8
O=C(N/N=C/c1ccc2c(c1)OCO2)c1ccc2c(c1)OCCO2,-1,-51,1,-6,6,62
CN(C1=C(NC(=O)c2ccc(Cl)cc2)C(=O)c2ccccc2C1=O)c1ccccc1,3,33,4,3,93*,64
O=[N+]([O-])c1ccc(Cl)cc1Sc1cccc2cccnc12,-2,27,2,-4,-3,-12
CC(=O)N(Cc1ccc(F)cc1)C1=C(NCc2ccccc2)C(=O)c2ccccc2C1=O,.,.,.,89*,.,.
CCN(CC)Cc1cc(NC2=NS(=O)(=O)c3ccccc32)ccc1OC(=O)c1ccccc1,1,9,-1,-4,-4,5
CCN1C/C(=C/c2ccc(N3CCOCC3)cc2)C(=O)/C(=C/c2ccc(N3CCOCC3)cc2)C1,-2,.,5,1,6,103*
CC(=O)n1cc([C@H]2C=C(C(=O)N3CCOCC3)O[C@@H](OCCCCO)C2)c2ccccc21,-2,-7,0,2,-5,-17
CCOc1ccc(/C=N/NC(=O)c2[nH]c3ccc(C)cc3c2C)cc1,.,-1,.,8,-3,24
Cc1cc(NC(=S)N(Cc2ccc(Cl)cc2)Cc2ccc(C(=O)O)cc2)ccc1Cl,16*,1,4,17,-2,5
O=C(NNc1c2ccccc2nc2ccccc12)c1ccccc1O,2,37,5,-14,12,?
CCC(=O)O[C@]1(C(=O)SCF)[C@H](C)C[C@H]2[C@@H]3C[C@H](F)C4=CC(=O)C=C[C@]4(C)[C@@]3(F)[C@@H](O)C[C@@]21C,4,22,0,-7,.,-1
O=C(Nc1ccc(O)c(-c2nc3ccccc3o2)c1)C1(c2ccc(Br)cc2)CCCC1,0,20,-1,-5,4,84*
CCOC(=O)C1=C(COC(=O)CC(C)c2ccccc2)NC(=O)NC1C (configuration not stated),-2,9,2,.,-5,-12
O=C(O)c1ccc(NC(=S)NC(=O)c2ccc(-c3ccccc3)cc2)cc1,4,-30,1,84*,8,-11
C#CCNC(=O)C1=C[C@@H](c2ccc3c(c2)OCO3)C[C@@H](OCCCCO)O1,1,6,2,8,-7,-13
C1=C(CCNc2ncnc3c2[nH]c2ccccc23)CCCC1,8,.,1,.,130*,77*
CC(=O)c1ccc(-c2cc([C@H]3[C@H]4C=CC[C@@H](C)[C@@H]4C(=O)N3Cc3ccccc3)ccc2F)cc1,5,16,1,-5,0,115*
